This is a sample that favours compounds with a hit; in the whole collection about 3.2% have one here.
Tau fibril ThT – inhibitors of human tau fibril formation, thioflavin T binding; P10636; recombinant tau K18 P301L, heparin-induced fibrillization, ThT fluorescence; Potency, µM (doses to about 57.4 µM), without a hit: at the highest dose activity, negative = inhibition, usual class: inhibitors; 270,000 tested, 2.1% active; AID 1460; note: potency is the fitted concentration of half-maximal effect; % is set by controls: 0 for no effect and ±100 for the full control effect; nearly all actives have a fitted effect of over 55% in size
Target sequence (P10636 561-689 P618L limits assumed): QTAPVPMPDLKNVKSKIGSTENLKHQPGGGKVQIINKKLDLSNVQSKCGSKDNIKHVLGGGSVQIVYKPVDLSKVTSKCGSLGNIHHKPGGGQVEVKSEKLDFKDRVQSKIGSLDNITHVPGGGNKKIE
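Fibril formation assay: tau K18 P301L at 15 uM with trace Alexa 594 label, heparin inducer 20 uM, pH 7 sodium acetate buffer, 37 C for 6 hr; endpoint ThT signal.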
Lamin A splicing – changes lamin A minigene splicing in HeLa cells. AID 1487. Potency, µM (highest dose often 46.1 µM), without a hit: at the highest dose ratio change, negative = inhibition, most hits filed as inhibitors. 200,000 tested, 0.01% active. HeLa LMNA splicing GFP/RFP minigene ratio, 48 h; active = well fitted inhibition curve with a large enough effect in the signal ratio, with a control signal flat, not every such curve was filed as active; inconclusive = small, poorly fitted or top-dose-only effect, or effect the other way, or a change in a side signal; the % refers to the signal ratio; note: potency is the fitted concentration of half-maximal effect; % is set by controls: 0 for no effect and ±100 for the full control effect
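Read-out is the ratio of GFP to DsRed2 object intensity, acquired by 488 nm laser-scanning cytometry on HeLa lamin A-EGFP minigene reporter cells. Compound incubation 48 hrs at 37 °C in Opti-MEM with 2% FBS; DMSO 0.5% final.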
Tau fluor counter – counter-screen for tau fibril formation inhibitors. tau K18 P301L (four-repeat tau fragment) Alexa594 fluorescence, heparin fibrillization. Potency, µM (top dose mostly 57.7 µM), for the others: top-dose activity change, negative = decrease. AID 1463. 280,000 tested, 0.93% active; note: potency is the fitted concentration of half-maximal effect; % is set by controls: 0 for no effect and ±100 for the full control effect; nearly all actives have a fitted effect of over 55% in size
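Human K18 P301L tau (15 uM unlabeled plus 0.24 uM Alexa 594-labeled, final) in 100 mM sodium acetate pH 7 was mixed with compound and 20 uM heparin and incubated 6 hr at 37 C.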
CBFb-RUNX1 inh – inhibitors of human CBF-beta and RUNX1 interaction; Potency, µM (highest dose often 59.8 µM), without a hit: at the highest dose activity, negative = inhibition, most hits filed as inhibitors; AlphaScreen CBFb-His/RUNX1-biotin binding, biochemical; 230,000 tested, under 10 active; AID 1477; note: % of control where 0% means no effect
Target sequence (Q01196 whole entry, looked up): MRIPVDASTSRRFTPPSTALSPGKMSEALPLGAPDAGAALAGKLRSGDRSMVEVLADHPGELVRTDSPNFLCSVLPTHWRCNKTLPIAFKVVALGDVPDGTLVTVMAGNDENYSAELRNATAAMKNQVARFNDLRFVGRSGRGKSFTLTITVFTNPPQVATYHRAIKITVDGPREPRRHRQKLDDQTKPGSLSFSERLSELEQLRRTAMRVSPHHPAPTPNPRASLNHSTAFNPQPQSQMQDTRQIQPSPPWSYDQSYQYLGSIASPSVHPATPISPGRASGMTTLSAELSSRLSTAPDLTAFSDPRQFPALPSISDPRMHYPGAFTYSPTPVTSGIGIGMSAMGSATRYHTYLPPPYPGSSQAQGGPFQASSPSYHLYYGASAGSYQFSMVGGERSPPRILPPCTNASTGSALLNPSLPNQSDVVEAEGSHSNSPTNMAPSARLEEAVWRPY
Target sequence (Q13951 whole entry, looked up): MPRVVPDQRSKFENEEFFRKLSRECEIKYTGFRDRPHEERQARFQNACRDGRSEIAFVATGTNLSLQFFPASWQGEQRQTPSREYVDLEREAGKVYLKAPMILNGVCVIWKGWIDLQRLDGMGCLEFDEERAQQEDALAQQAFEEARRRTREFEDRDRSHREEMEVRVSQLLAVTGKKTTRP
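Interaction loss through any mechanism counts as activity. Pre-formed complex of His-CBF-beta and biotin-RUNX1 (30 nM apiece) is incubated with compound 15 min, then with 50 ng nickel and 50 ng streptavidin beads for 90 min before AlphaScreen detection.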
KDM4E inh – blocks human JMJD2E demethylase activity | 230,000 tested, 1.6% active | JMJD2E catalytic domain, FDH-coupled NADH fluorescence (FDH is formaldehyde dehydrogenase) | B2RXH2 | Potency, µM (doses to about 57.1 µM), for inactives: top-dose activity change, negative = inhibition, actives largely listed as inhibitors; active = well fitted inhibition curve with a large enough effect, not every such curve was filed as active; inconclusive = small, poorly fitted or top-dose-only effect, or another doubt; inactive = no such curve, though single readings can be large or run the other way;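 note: potency is the fitted concentration of half-maximal effect; 0% = wells with enzyme and -100% = buffer wells without enzyme; nearly all actives have a fitted effect of over 50% in size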
Tau fibril FP – inhibitors of human tau fibril formation; P10636; K18 P301L tau heparin fibrillization, Alexa594 FP, 6 h; Potency, µM (doses to about 57.7 µM), for the others: at the highest dose activity, negative = inhibition, hits mostly inhibitors; 280,000 tested, 0.39% active; note: potency is the fitted concentration of half-maximal effect; % is set by controls: 0 for no effect and ±100 for the full control effect; nearly all actives have a fitted effect of over 55% in size
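Compound effects on tau fibrillization are measured by Alexa 594 fluorescence polarization (ex 555, em 632 nm). K18 P301L tau is used at 15 uM with 0.24 uM labeled tracer, and 20 uM heparin induces aggregation over 6 hr at 37 C.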
* = called active by the depositor; [ ] = dose if it differs, or a comment. Unless noted, calls come from the whole dose curve; as a rule, active = well fitted curve in the direction sought with a large enough effect; inconclusive = small, poorly fitted or top-dose-only effect, or another doubt; inactive = no such curve, though single readings can be large; an effect the other way counts as inactive or inconclusive.

Results for CN(C)c1ccc(CNc2ccc3c(c2)ncn3C)cc1 ?
Tau fibril ThT: inconclusive; Lamin A splicing: inconclusive; Tau fluor counter: 16µM*[quencher]; CBFb-RUNX1 inh: -7%; KDM4E inh: -25%; Tau fibril FP: 0%

Results for Cc1ccc2[nH]c(CSc3nnc(NC(=O)COc4ccccc4Cl)s3)cc(=O)c2c1 ?
Tau fibril ThT: -5%; Lamin A splicing: 2%[46 µM]; Tau fluor counter: -12%; Tau fibril FP: inconclusive

Results for CCOc1ccc(N=Nc2c(=O)[nH]n3c(=O)c4c([nH]c23)CCCC4)cc1 ?
Tau fibril ThT: 1.8µM*; Lamin A splicing: -1%; Tau fluor counter: inconclusive; CBFb-RUNX1 inh: -10%; KDM4E inh: inconclusive; Tau fibril FP: -6%

What do the screens show for `CCN(Cc1ccccc1)C(=O)c1c(C)oc2ncn(C)c(=O)c12`?
Tau fibril ThT: -1%; Lamin A splicing: 2%[46 µM]; Tau fluor counter: -5%; Tau fibril FP: -1%

How did CC(=O)C1=C(c2ccccc2)N(C(C)=O)n2c(C)nnc2S1 do in these assays?
Tau fibril ThT: 11µM*; Lamin A splicing: inconclusive; Tau fluor counter: -17%; CBFb-RUNX1 inh: -7%; KDM4E inh: -2%; Tau fibril FP: inconclusive

What do the screens show for `CCn1c(C)nc2cc(C(=O)N=Nc3c(O)[nH]c4ccccc34)ccc21`?
Tau fibril ThT: inconclusive; Lamin A splicing: -6%; Tau fluor counter: -10%; CBFb-RUNX1 inh: -12%; KDM4E inh: -1%; Tau fibril FP: 2%

What do the screens show for `CCC(=O)N1CCc2cc(S(=O)(=O)NC(C(=O)NCCc3ccc(OC)c(OC)c3)C(C)C)ccc21` (stereo unspecified)?
Tau fibril ThT: 0%; Tau fluor counter: 1%; Tau fibril FP: -8%

What do the screens show for `COc1ccc(Cl)cc1NC(=O)Cn1nnc2sc(-c3ccccc3)cc2c1=O`?
Tau fibril ThT: inconclusive; Tau fluor counter: inconclusive; Tau fibril FP: 9%

How did Oc1c(/C=N/c2ccccn2)sc2ccccc12 do in these assays?
Tau fibril ThT: 5.6µM*; Tau fluor counter: 2.8µM*[fluorescent]; CBFb-RUNX1 inh: -26%; KDM4E inh: inconclusive; Tau fibril FP: inconclusive

What do the screens show for `Cc1cc([N+](=O)[O-])ccc1NC(=O)CSc1nccn1C`?
Tau fibril ThT: -5%; Tau fluor counter: -7%; Tau fibril FP: 1%

Results for CCOc1ccc(N(C)S(=O)(=O)c2ccc(C)c(C(=O)OCC(=O)c3c[nH]c4ccccc34)c2)cc1 ?
Tau fibril ThT: 3%; Lamin A splicing: 5%[46 µM]; Tau fluor counter: inconclusive; CBFb-RUNX1 inh: -10%; KDM4E inh: -9%; Tau fibril FP: 8.9µM*

Results for N/C(=N\NC(=O)c1cccs1)c1cc2ccccc2oc1=O ?
Tau fibril ThT: inconclusive; Lamin A splicing: 2%; Tau fluor counter: -4%; CBFb-RUNX1 inh: -29%; KDM4E inh: -5%; Tau fibril FP: -2%

Results for Cn1c(=O)n(C)c2cc(NS(=O)(=O)c3ccc(F)cc3)c(NCc3ccccc3)cc21 ?
Tau fibril ThT: inconclusive; Tau fluor counter: inconclusive; Tau fibril FP: -13%

How did CC(=O)c1cccc(-n2c(=O)c3c4c(sc3n(Cc3cccc(C)c3)c2=O)CN(C(C)=O)CC4)c1 do in these assays?
Tau fibril ThT: -13%; Tau fluor counter: -1%; Tau fibril FP: 4%

How did C=CC[C@@H]1C=C[C@@H](O/N=C2/[C@H]3O[C@@H]3[C@@H](O)[C@H]3[C@H]2CCn2c(=O)n(-c4ccccc4)c(=O)n23)[C@@H](CO)O1 do in these assays?
Tau fibril ThT: -5%[11.5 µM]; Tau fluor counter: -6%[11.6 µM]; CBFb-RUNX1 inh: -8%[13.1 µM]; Tau fibril FP: -3%[11.6 µM]

How did CCCNC(=O)Cn1sc2nc(C)cc(C)c2c1=O do in these assays?
Tau fluor counter: -23%; CBFb-RUNX1 inh: 6%; KDM4E inh: inconclusive; Tau fibril FP: 16µM*

Results for CC(C)CN(CCCNC(=O)c1cn(C)c2ccc(S(=O)(=O)N(C)C3CCCCC3)cc2c1=O)CC(C)C ?
Tau fibril ThT: -4%; Tau fluor counter: -23%; Tau fibril FP: -1%

How did C=C(C)COc1ccc(-c2n[nH]c(C)c2-c2ccc(Br)cc2)c(O)c1 do in these assays?
Tau fibril ThT: 6%; Lamin A splicing: inconclusive; Tau fluor counter: -6%; CBFb-RUNX1 inh: 1%; KDM4E inh: 6%; Tau fibril FP: inconclusive

How did Cn1c(CNc2ccc(Cl)cc2)nc2ccccc21 do in these assays?
Tau fibril ThT: inconclusive; Lamin A splicing: inconclusive; Tau fluor counter: -17%; CBFb-RUNX1 inh: 7%; KDM4E inh: 1%; Tau fibril FP: 2%

How did Cn1c(O)c(N=Nc2nc(-c3ccccc3)cs2)c2ccccc21 do in these assays?
Tau fibril ThT: 2µM*; Lamin A splicing: -3%; Tau fluor counter: -21%; CBFb-RUNX1 inh: 1%; KDM4E inh: -12%; Tau fibril FP: -3%

What do the screens show for `CC(Nc1oc(-c2ccccc2)nc1-c1ccc(C(F)(F)F)cc1)c1ccccc1` (stereo unspecified)?
Tau fibril ThT: 1%; Tau fluor counter: -8%; CBFb-RUNX1 inh: -26%; KDM4E inh: -6%; Tau fibril FP: -8%

How did COc1ccc(-c2ccc(/C=C3/C(=N)N4C=CSC4=NC3=O)o2)c([N+](=O)[O-])c1 do in these assays?
Tau fibril ThT: 1.8µM*; Lamin A splicing: -18%; Tau fluor counter: inconclusive; CBFb-RUNX1 inh: -20%; KDM4E inh: inconclusive; Tau fibril FP: -16%

What do the screens show for `COc1ccc(N2CC(c3nc(-c4cc(OC)c(OC)c(OC)c4)no3)CC2=O)cc1Cl` (stereo unspecified)?
Tau fibril ThT: inconclusive; Lamin A splicing: -11%[46 µM]; Tau fluor counter: -17%; Tau fibril FP: 8%

What do the screens show for `Cc1ccc(NC(=O)NCC2CCN(Cc3cccc(Cl)c3)CC2)cc1Cl`?
Tau fibril ThT: -7%; Tau fluor counter: inconclusive; CBFb-RUNX1 inh: -2%; KDM4E inh: 17%; Tau fibril FP: 28µM*

Results for Oc1ccccc1-c1nc2cnccn2c1Nc1ccc(Cl)cc1 ?
Tau fibril ThT: -14%; Tau fluor counter: 13µM*[quencher]; Tau fibril FP: -1%

How did CC1=C([N+](=O)[O-])C(c2ccccc2)C2=C(N1)c1ccccc1C2=O (stereo unspecified) do in these assays?
Tau fibril ThT: 16µM*; Lamin A splicing: 10%; Tau fluor counter: 16µM*[quencher]; CBFb-RUNX1 inh: inconclusive; KDM4E inh: -5%; Tau fibril FP: -1%

Results for COc1ccc(NCc2ccc([N+](=O)[O-])s2)c(OC)c1 ?
Tau fibril ThT: inconclusive; Lamin A splicing: -5%; Tau fluor counter: inconclusive; KDM4E inh: 10µM*; Tau fibril FP: inconclusive
